Compound activity from PubChem.
Shown are actives, neighbours in structure and some others; about 21% of the full set was active somewhere.
Cycloheximide cs: affects cycloheximide protein synthesis inhibition readout, counter-screen; cell reporter, cycloheximide protein synthesis inhibition counterscreen; max response, %; actives 12% (n = 300,000); AID 2314; in the data active = max response mostly above about 13%, no sharp cut-off; inactive = mostly below about 14%; note: read at 38.3 µM for the half of the compounds with a filed dose; 0% is about no effect
NS1 inh: influenza NS1 inhibition | Potency, µM (top dose mostly 46.1 µM), for the others: top-dose activity, positive = more growth | actives 0.4% (n = 270,000) | AID 2326; calls by dose curve; note: potency is the fitted concentration of half-maximal effect; actives are rising curves; nearly all actives have a fitted effect of over 50% in size
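In this qHTS, NS1 from influenza A is expressed in budding yeast, where it slows growth. Cells are switched from glucose to 2% galactose medium (pH 6.0, -URA), treated with compound, and growth recovery is read at OD600.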
Pf growth 96h: P. falciparum growth inhibition at 96 hours. P. falciparum luciferase reporter growth, 96 h. Potency, µM (titrated, usually from 28.7 µM), for the others: top-dose activity change, negative = inhibition, hits mostly inhibitors. actives 6.9% (n = 320,000); note: potency is the fitted concentration of half-maximal effect; % is set by controls: 0 for no effect and ±100 for the full control effect
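Two-generation exposure (96 h) targets delayed-death phenotype. Reporter parasites carrying integrated firefly luciferase, in red cells at 2% hematocrit and 0.05% parasitemia final, kept at 37 C, 5% CO2; luminescence loss indicates inhibition.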
Pf growth 48h: P. falciparum growth inhibition at 48 hours (one generation). actives 5.9% (n = 310,000). P. falciparum luciferase growth in erythrocytes, 48 h. Potency, µM (series often up to 28.7 µM), for inactives: top-dose activity change, negative = inhibition, hits mostly inhibitors; note: potency is the fitted concentration of half-maximal effect; % is set by controls: 0 for no effect and ±100 for the full control effect
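A one-generation exposure of luciferase-tagged malaria parasites in RPMI 1640/Albumax erythrocyte culture, 37 C and 5% CO2. Inhibition is inferred from decreased luminescence after adding detection reagent.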
Shiga inhibitor: blocks Shiga toxin action in Vero cells; Vero cells, Shiga toxin protein synthesis inhibition reporter; inhibition, % at 38.7 µM; actives 9.2% (n = 290,000); AID 2315; in the data active = inhibition mostly above about 28%, no sharp cut-off; inactive = mostly below about 43%; note: 0% is about no effect
* = called active by the depositor; i = inactive; ? = inconclusive; · = not tested or not shown; [ ] = dose if it differs, or a comment. Unless noted, calls come from the whole dose curve; as a rule, active = well fitted inhibition curve with a large enough effect; inconclusive = small, poorly fitted or top-dose-only effect, or another doubt; inactive = no such curve, though single readings can be large or run the other way.

SMILES	Cycloheximide cs	NS1 inh	Pf growth 96h	Pf growth 48h	Shiga inhibitor
COc1cccc(NC(=O)COC(=O)c2c(F)cccc2Cl)c1	37*	-3%	224%	135%	95*
Cc1ccc(C(=O)Cn2nc(C)c([N+](=O)[O-])c2C)c(C)c1	20*	·	45%	44%	57*
O=C(Nc1cccc2ccccc12)c1ccc(Cn2cc(Cl)cn2)cc1	-1	1%	13µM*	?	-19
CNS(=O)(=O)c1cccc(C(=O)NNC(=O)c2ccc(COc3ccccc3)cc2)c1	2	9%	29%	-2%	-3
CCOC(=O)N1CCC2(CC1)C(C#N)=C(N)OC1=C2C(=O)CC(C)C1 (configuration not stated)	1	0%	6.6µM*	-11%	-16
Cc1oc2c(c1C(=O)c1ccccc1)C(=O)C(=O)c1ccccc1-2	11	-169%	13µM*	9.3µM*	-5
CC(C)[C@H](NC(=O)c1ccc(C(C)(C)C)cc1)C(=O)Nc1nnc(C2CC2)s1	-1	14%	?	?	19
O=C1c2ccccc2CN1CCSC(=S)N1CCSCC1	48*	·	290%	427%	157*
O=C(NC(=S)NC1CCS(=O)(=O)C1)c1ccccc1 (configuration not stated)	5	4%	?	-2%	11
CS(=O)(=O)NN1C(=O)c2ccccc2NC1c1cccs1 (configuration not stated)	-3	·	-21%	-24%	-9
CCc1ccc(S(=O)(=O)NCc2csc(-c3cccnc3)n2)s1	5	-163%	0.74µM*	1%	5
COC(=O)Cc1ccc(NC(=O)c2cccs2)cc1	49*	-34%	41%	94%	82*
Cn1cnc2cc(NC(=O)c3cccs3)ccc21	41*	-3%	34%	138%	69*
CCOC(=O)c1ccc(NC(=O)C2CCN(S(=O)(=O)CC)CC2)cc1	-1	1%	?	?	-5
CCCCC(=O)NC(c1ccc(Cl)cc1Cl)c1ccc2cccnc2c1O (configuration not stated)	7	-109%	15%	1.9µM*	6
CC(C)C(NC(=O)C(C)N1C(=O)c2ccccc2C1=O)c1ccccc1 (configuration not stated)	-1	3%	20%	17%	-10
Cc1cccc(-c2noc(Cc3ccccc3)n2)c1	56*	-12%	82%	58%	100*
Cc1ccc(-c2cn3cccnc3n2)cc1NC(=O)c1ccc(Br)o1	-2	-47%	?	-14%	-5
Cc1nnc(SCC(=O)Nc2ccccc2)c2ccccc12	48*	?	16%	?	46*
COc1cccc(Oc2nc(N)ncc2[N+](=O)[O-])c1	15	4%	-18%	-1%	-6
Cc1cc(C(=O)NC2CCCCC2)on1	7	-5%	16%	2%	7
COc1ccc(/C=C/CN2CCN(Cc3cccc(OC)c3)C(CCO)C2)cc1 (configuration not stated)	-1	2%	?	?	-7
O/C(=C\c1ccc2ccccc2n1)c1ccc(O)cc1O	33*	·	i	365%	39*
CC(C)(C)NC(=O)CCc1nnc(Cc2c[nH]c3ccccc23)o1	12*	2%	?	-24%	20
COc1ccc(C2=NN(C(=O)c3ccccc3)C(c3ccc(OC)c(OC)c3)C2)c(OC(C)=O)c1 (configuration not stated)	-4	-3%	10µM*	12µM*	-7
SMILES	Cycloheximide cs	NS1 inh	Pf growth 96h	Pf growth 48h	Shiga inhibitor
Oc1ccc(-c2csc(Nc3ccccn3)n2)cc1	43*	-42%	?	180%	122*
CCOc1ccc(N2C(=O)NC(=O)/C(=C\c3ccc(N4CCOCC4)cc3C)C2=O)cc1	5	11%	-24%	30%	6
CCN(C(=O)c1ccc(C(C)(C)C)cc1)c1nnc(Cn2nnc3ccccc32)s1	-2	-5%	120%	10µM*	-16
CSCCC(NC(=O)/C(=C/c1ccc(F)cc1)NC(C)=O)C(=O)O (configuration not stated)	-4	1%	-3%	4%	-21
COc1ccc(C(=O)Nc2ccc(/C(C)=N/NC(=O)c3ccncc3)cc2)cc1	26*	-5%	-29%	92%	40
CCCCC(=O)Nc1ccc2c(c1)nc1n2CCOC1	20*	1%	23%[5.75 µM]	73%	89*
Cc1onc(-c2c(Cl)cccc2Cl)c1C(=O)NCc1ccccn1	-2	11%	2.1µM*	-18%	-3
Cc1cc2nc(-c3ccc(SCc4ccc(C#N)cc4)nc3)[nH]c2cc1C	15	22%	7.4µM*	?	20
O=C(NCCO)C(F)(F)C(F)(F)C(F)(F)OC(F)(C(=O)NCCO)C(F)(F)F (configuration not stated)	-2	-2%	21%	·	-27
O=C(Nc1cccc(O)c1)N1CCOCC1	6	10%	12µM*	40%	21
O=S(=O)(c1ccc(Cl)cc1)N1CCN(c2nc(-c3ccc(F)cc3)nc3cc(Cl)ccc23)CC1	3	·	·	·	3
CCCCOc1ncnc2c1[nH]c1ccccc12	22*	-98%	0%	?	37*
CCOC(=O)C1CCCCN1Cc1cccc(Oc2ccccc2)c1 (configuration not stated)	-1	-32%	?	?	-6
COc1ccc(-c2cn(-c3ccc(SC(F)F)cc3)c3[n+]2CCC3)cc1OC	-7	11%	?	?	-12
CCC(C)[C@H](NC(=O)N1CCN(C)CC1)C(=O)OC (some centres not stated)	-2	2%	21%	2%	-14
CCOc1ccc(-n2c(-c3ccc(OC)cc3)c[n+]3c2CCCCC3)cc1	-1	1%	?	0.74µM*	-3
Cc1ccc(OCCNC(=O)CNC(=O)c2ccc3c(c2)OCO3)cc1	·	·	15%	11%	·
O=C(CSc1cccc[n+]1[O-])Nc1cccc(Oc2ccccc2)c1	21*	·	28%	10%	28
COc1cccc(NC(=O)CNCc2ccccc2)c1	29*	-4%	16%	33%	62*
CN1CCC(=NNC(=O)CN(c2ccc([N+](=O)[O-])cc2)S(=O)(=O)c2ccccc2)CC1	-4	-51%	-15%	1%	4
Cc1cccnc1NC(=O)Nc1cccs1	24	-42%	36%	·	35
CCOc1ccc(N(CC(=O)NC2CCCCC2)S(=O)(=O)c2ccccc2)cc1	11	10%	37%	?	50
CN(C)S(=O)(=O)c1ccc(N2CCN(S(=O)(=O)c3ccc(F)cc3)CC2)c(Cl)c1	2	-37%	8.3µM*	7.4µM*	1
OC[C@H]1OC(Nc2ccc(N=Nc3ccccc3)cc2)[C@@H](O)[C@@H](O)[C@@H]1O (some centres not stated)	37*	4%	200%	162%	112*
CSCC[C@H](NC(=O)[C@H](CC(C)C)NC(=O)CNC(=O)[C@H](Cc1ccc(O)cc1)NC(=O)[C@H](Cc1ccccc1)NC(=O)[C@H](CCCCN)NC(=O)[C@H](CC(N)=O)NC(=O)[C@@H]1CCCN1C(=O)[C@H](CC(=O)O)NC(=O)[C@H](C)NC(=O)[C@@H]1CCC(=O)N1)C(N)=O	11	·	·	·	-8
CCOC(=O)COc1nc2c(c(-c3ccco3)c1C#N)CCc1ccccc1-2	19	-6%	-7%	-11%	42*
CCCN1CCN(C(=O)c2ccc3nc(CC)c(CC)nc3c2)CC1	-6	3%	444%	35%	-8
Cc1cnc(C(=O)Nc2nnc(C)s2)cn1	-2	9%	3%	23%	9
C#CCOc1ccc(C2C(C#N)=C(N)Oc3cc(O)ccc32)cc1 (configuration not stated)	2	10%	-12%	5%	·
